Molecules are shown by their SMILES. Hit rate of the full screen: of about 2,100 compounds, about 760 (36%) were called active. Only a sample is shown. Values without a mark were called inactive.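 The calls were made as follows: active = thallium-flux fluorescence traces judged by eye to show enhanced or reduced glutamate response, manual score 1 or -1, so both directions (some results past the limit were not filed as active); inactive = the rest, including fluorescent or raised-baseline compounds.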

From PubChem BioAssay AID623868 (Vanderbilt High Throughput Screening Facility, 2012) come the findings set out here.

The experiment in a line: thallium influx changes without GIRK channels – cell-based, HEK-293 rmGlu8, no GIRK, thallium flux, counter-screen for GIRK activator project, confirmation (AID 623868).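 Also: extra codes mark interference with 3 for fluorescent and 4 for baseline rise.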 Particulars: thallium flux fluorescence, at 10 µM, actives lie on both sides.
For `Cc1ccccc1C1=NCC(=S)Nc2ccc(Cl)cc21`, the manual score is 1 (active).
As to `S=C1CN=C(c2ccccc2Cl)c2cc(Cl)ccc2N1`, the manual score was 1 (active).
For `Cc1ccc(OCC(=O)NCCN2CCN(C(=O)COc3ccc(C)cc3)CC2)cc1`, the manual score is 0.
Under `N=c1sc2c(n1Cc1ccccc1)CCCC2` stands 0; under `Fc1ccc(NC2=NCCS2)cc1Cl`, 0; under `O=C(Cc1ccccc1)N1CCN(C/C=C/c2ccccc2)CC1`, 0.
With `Cc1nn(C)cc1/C=C1/CC2C3CC=C4CC(O)CCC4(C)C3CCC2(C)C1=O` (stereo not given) the figure was 0.
Under `C=CCOC(=O)COc1cc(C)cc2oc(=O)c3c(c12)CCC3` stands -0.5; under `O=c1cc(C(F)(F)F)c2cc3c4c(c2o1)CCCN4CCC3`, 3.
`CC(C)CCn1c(=O)c(C(=O)Nc2ccccc2S(N)(=O)=O)c(O)c2ccccc21`: the manual score is 0.
With `CCN(CC)CCNCC(=O)Nc1ccc(Cl)cc1C(=O)c1ccccc1`, the manual score was 0.
Under `Cc1ccc2nc(N3CCC(C(=O)N4CCC5(CC4)OCCO5)CC3)sc2c1` stands 0.
With `O=C(Nc1ccc(Cl)cc1)Nc1nccs1` the figure was 0; with `C/C(=N\Nc1ccccc1)c1c(O)n(C)c(=O)n(C)c1=O`, 0; with `O=C(c1ccccc1)c1cn(CC(=O)N2CCOCC2)c2ccccc12`, -0.5.
Consider `c1ccc2c(CNC3CCCCC3)c[nH]c2c1`, for which the manual score was 0.
In the case of `Cn1cccc1CNCCc1ccccc1`, the manual score was 0.
Consider `COc1cc(-n2c(=S)[nH]c3ccccc3c2=O)c(Cl)cc1Cl`, for which the manual score was 1 (active).
Under `S=C1CN=C(c2ccccc2)c2cc(Cl)ccc2N1` stands 1 (active).
Take `CC(C)Oc1cc(-n2c(=S)[nH]c3ccccc3c2=O)c(Cl)cc1Cl`: the manual score was 1 (active).
Consider `CCOC(=O)C(O)(c1ccc(N(CC)S(=O)(=O)c2ccc(C)cc2)cc1)C(F)(F)F` (stereo not given), for which the manual score was 0.
With `Nc1c(C(=O)OC2CCCCC2)c2nc3ccccc3nc2n1CC1CCCO1` (stereo not given) the figure was -0.5; with `CCCCn1c(C)c(C(=O)OCC)c2c(CN3CCOCC3)c(O)ccc21`, 0.
With `CCN(c1ccc(C(O)(C(=O)OC)C(F)(F)F)cc1)S(=O)(=O)c1ccc(C)cc1` (stereo not given) the figure was 0; with `CNC(=O)OCCc1nccn1C`, 0.5.
